# Measured values taken from PubChem BioAssay (NCATS).
# Results filed as inconclusive are left out. Calls of active or inactive are those of the source. The call rests on the fitted dose curve; in most records, active means well fitted inhibition curve with a large enough effect; inconclusive means small, poorly fitted or top-dose-only effect; inactive means flat fitted curve, though single readings scatter.
# System: MCC-26
# Assay: qHTS assay to identify novel small-molecules to repurpose for Merkel cell carcinoma treatment (AID 1296009); further: nearly all actives have a fitted effect of over 60% in size
# Conditions: MCC and control cell lines, CellTiter-Glo viability, 72 h; series mostly up to 46 µM; activity change, negative = cytotoxicity: at the top concentration
# Text: MCC is a rare and aggressive neuroendocrine skin cancer with limited treatment options. Approximately 80% of MCCs have the Merkel cell polyomavirus (MCPyV) DNA integrated into the host genome (virus-positive: VP-MCC) and viral oncogenes drive oncogenesis. The remaining MCCs are virus-negative (VN-MCC) and are caused by UV mutagenesis. To identify novel treatments for VP-MCC and/or VN-MCC we screened three VP-MCC cell lines (WAGA, MKL-1, MKL-2), three VN-MCC cell lines (MCC-13, MCC-26, UISO), and four immortalized, non-transformed control cell lines (HaCaT, HEK293T, CRL7250, NIH-3T3) against ~2,400 compounds in the NCGC Pharmaceutical Collection (NPC) and ~1,900 compounds in the Mechanism Interrogation PlatE (MiPE). Using cell viability as a readout (CellTiter-Glo assay) we found both overlapping and distinct drugs that can be repurposed for the treatment of VP-MCC and VN-MCC.
# A high-throughput screen was conducted in 1536-well white flat bottom plates (Corning) on a Kalypsys robotic system. Cell lines WAGA, MKL-1, MKL-2, MCC-13, MCC-26, UISO, HaCaT, HEK293T, CRL7250, and NIH-3T3 were screened against 2 small molecule annotated drug libraries NPC and MIPE in dose response (8 and 11 pt. respectively) measuring cell viability after 72 hours of incubation. […] A 1,536 pintool (Kalypsys) was used to transfer 23 nL of compound in DMSO to the 1,536-well assay plates. After 72 hr incubation at 37 degree celsius, 2.5 uL of CellTiter-Glo (Promega) was dispensed into each well using a BiorapTR. Plates were incubated at room temperature for 10 min, transferred to a ViewLux (PerkinElmer) and the luminescence was recorded using an exposure time of 2 seconds. Relative luminescence units (RLUs) were normalized to in-plate controls (no cells as a positive (cytotoxicity) control, DMSO as negative control) and the normalized data was processed using NCATS in-house software.
# On the % scale 0 is the no-effect control and ±100 the full control effect; potency means the concentration at half of the fitted maximal effect.
Structure (SMILES),"activity change, negative = cytotoxicity",Potency
CC(=O)Nc1c(I)cc(I)c(C(=O)O)c1I,5.22% (inactive),–
O=c1ccc2ccccc2o1,2.97% (inactive),–
CCCCOc1ccc(OCCCN2CCOCC2)cc1,-7.81% (inactive),–
COC(=O)C1=C(C)NC(C)=C(C(=O)O[C@@H]2CCCN(Cc3ccccc3)C2)[C@@H]1c1cccc([N+](=O)[O-])c1,-1.62% (inactive),–
O=C1[C@H]2CCCC[C@H]2C(=O)N1CCCCN1CCN(c2nsc3ccccc23)CC1,1.8% (inactive),–
Cc1cccc(C)c1NC(=O)CN1CCN(CCCC(c2ccc(F)cc2)c2ccc(F)cc2)CC1,4% (inactive),–
OC(CCN1CCCCC1)(c1ccccc1)c1ccccc1,-13.3% (inactive),–
CN1CCC[C@@H]1c1cccnc1,-11.2% (inactive),–
CN=C(NC#N)Nc1ccc(C2=NNC(=O)CC2C)cc1 (stereo not given),-8.21% (inactive),–
Cc1ccc(Nc2c(F)cccc2Cl)c(CC(=O)O)c1,5.55% (inactive),–
CCOC(=O)OC(C)OC1=C(C(=O)Nc2ccccn2)N(C)S(=O)(=O)c2ccccc21 (stereo not given),12.5% (inactive),–
N[C@H](Cc1c[nH]c2ccccc12)C(=O)O,9.22% (inactive),–
C=C(CC)C(=O)c1ccc(OCC(=O)O)c(Cl)c1Cl,9.2% (inactive),–
CC/C(=C(/CC)c1ccc(O)cc1)c1ccc(O)cc1,-4.85% (inactive),–
CCCCCCCCCCCCCCCCCC(=O)OCC(O)CO (stereo not given),7.99% (inactive),–
CN(C)CCCOc1nn(Cc2ccccc2)c2ccccc12,-21.1% (inactive),–
C[C@@H](CN(C)C)CN1c2ccccc2Sc2ccccc21,-9.2% (inactive),–
O=S1(=O)c2cccc3cccc(c23)N1CCCN1CCN(c2ccc(F)cc2)CC1,-7.9% (inactive),–
CC(C)=CCC1C(=O)N(c2ccccc2)N(c2ccccc2)C1=O,-7.81% (inactive),–
COc1cc2c(cc1OC)C(C(C(=O)N(CCc1ccc(OC)c(OC)c1OC)CCc1ccc(OC)c(OC)c1OC)c1ccccc1)=NCC2 (stereo not given),-9.27% (inactive),–

Structure (SMILES),"activity change, negative = cytotoxicity",Potency
Oc1ccc(O)cc1,5.2% (inactive),–
CCOc1ccc2nc3cc(N)ccc3c(N)c2c1,-22.5% (inactive),–
Cc1cc(=O)n(-c2ccccc2)n1C,2.4% (inactive),–
COC1=CC(=O)C[C@@H](C)[C@]12Oc1c(Cl)c(OC)cc(OC)c1C2=O,-9.38% (inactive),–
NCCCC[C@H](N[C@@H](CCc1ccccc1)C(=O)O)C(=O)N1CCC[C@H]1C(=O)O,3.04% (inactive),–
C=CCc1ccc(O)c(OC)c1,12.1% (inactive),–
C=C1C(=C/C=C2\CCC[C@]3(C)[C@@H]([C@H](C)/C=C/[C@@H](O)C4CC4)CC[C@@H]23)C[C@@H](O)C[C@@H]1O,-12.9% (inactive),–
CCCN1CCCC[C@H]1C(=O)Nc1c(C)cccc1C,3.97% (inactive),–
CC(=O)[C@H]1CC[C@H]2[C@@H]3C[C@H](C)C4=CC(=O)CC[C@]4(C)[C@H]3[C@@H](O)C[C@]12C,-3.62% (inactive),–
CC1=C(C(=O)O)N2C(=O)[C@@H](NC(=O)[C@H](N)c3ccc(O)cc3)[C@H]2SC1,1.17% (inactive),–
C[C@H](O)C(=O)Nc1c(I)c(C(=O)NC(CO)CO)c(I)c(C(=O)NC(CO)CO)c1I,9.81% (inactive),–
N[C@@H](CCC(=O)N[C@@H](CS)C(=O)NCC(=O)O)C(=O)O,8.57% [at 16.1 µM] (inactive),–
CCN(CC)C(=O)/C(C#N)=C/c1cc(O)c(O)c([N+](=O)[O-])c1,-1.44% (inactive),–
CCCSS/C(CCO)=C(\C)N(C=O)Cc1cnc(C)nc1N,–,26.6 µM (active)
Cc1c(F)c(N2CCNC(C)C2)cc2c1c(=O)c(C(=O)O)cn2C1CC1 (stereo not given),7.7% (inactive),–
CC1(C)O[C@@H]2C[C@H]3[C@@H]4C[C@H](F)C5=CC(=O)CC[C@]5(C)[C@H]4[C@@H](O)C[C@]3(C)[C@]2(C(=O)CO)O1,-2.94% (inactive),–
CN1CCN(C(c2ccccc2)c2ccccc2)CC1,-12.5% (inactive),–
CC1(C)O[C@@H]2C[C@H]3[C@@H]4CCC5=CC(=O)CC[C@]5(C)[C@@]4(F)[C@@H](O)C[C@]3(C)[C@]2(C(=O)CCl)O1,-2.37% (inactive),–
CCCCCC=CCC=CCCCCCCCC(=O)OCC,6.37% (inactive),–
CN(C(=O)CN(CCO)CC(=O)N(C)C(C)(C)Cc1ccccc1)C(C)(C)Cc1ccccc1,-10.1% (inactive),–
